Reference: PubChem BioAssay (Tox21)
Records with an inconclusive call do not appear. Active and inactive are the calls of the source. Unless noted, the call rests on the fitted dose curve; in most records, active means well fitted curve in the direction sought with a large enough effect in the repeat runs; inconclusive means weak or mixed curves; inactive means no such curve, though single readings can be large; an effect the other way counts as inactive or inconclusive.

Tests used:
[1] = qHTS assay for small molecule agonists of the p53 signaling pathway (AID 651631; calls by dose curve; further: nearly all actives have a fitted effect of over 15% in size)
Summary of the method: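 HCT-116 p53RE-bla reporter line, 16 h compound treatment at 37 °C, then fluorescence after 2 h with B/G FRET substrate.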

[2] = qHTS assay for small molecule agonists of the p53 signaling pathway - cell viability (AID 651633; calls by dose curve;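 further: p53RE-bla HCT reporter cells with a stable beta-lactamase p53 reporter; series mostly up to about 83 µM; nearly all actives have a fitted effect of over 30% in size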)
Summary of the method: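 Viability counter-read: CellTiter-Glo luminescence (30 min, room temperature) in the same p53RE-bla plates. These plates had been exposed to compounds for 16 h at 37 C.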

[3] = qHTS assay for small molecules that induce genotoxicity in human embryonic kidney cells expressing luciferase-tagged ATAD5 - cell viability (AID 651634; calls by dose curve; further: nearly all actives have a fitted effect of over 25% in size)
Summary of the method: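 Live-cell protease activity (CellTiter-Fluor, fluorescence) indicates viability. HEK293T cells with luciferase-tagged ATAD5; 15.5 hr compound treatment at 37C.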

[4] = qHTS assay for small molecule disruptors of the mitochondrial membrane potential - cell viability (AID 720634; calls by dose curve;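 further: human HepG2 liver cancer cells; series mostly up to about 83 µM; nearly all actives have a fitted effect of over 20% in size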)
Summary of the method: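 Human hepatoma HepG2 cells were treated for 1 hr with test chemicals, then given m-MPI dye and CellTiter-Glo. Cell viability reflects luminescence proportional to cellular ATP.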

[5] = qHTS assay for small molecule disruptors of the mitochondrial membrane potential (AID 720635)
Summary of the method: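 Mitochondrial membrane potential tracked with Mito-MPS dye, red aggregates (ex 540/em 590 nm) against green monomers (ex 490/em 535 nm). Compound treatment 1 hr at 37C, dye 30 min in HepG2.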

[6] = qHTS assay to test for compound auto fluorescence at 590 nm (red) in HepG2 cells (AID 720674)
Summary of the method: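 Red autofluorescence (Ex/Em 540/590 nm, Rose Bengal sodium equivalents) was measured in HepG2 cells, 2,000 per well in MEM plus 10% FBS, plated overnight at 37 C. Readings were taken 1 hr after adding 23 nL compound or DMSO, at 37 C and 5% CO2.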

[7] = qHTS assay to test for compound auto fluorescence at 535 nm (green) in HepG2 cells (AID 720675)
[8] = qHTS assay to test for compound auto fluorescence at 460 nm (blue) in HEK293 cells (AID 720678)
Summary of the method: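 Intrinsic compound fluorescence is recorded in live HEK293 cultures after overnight incubation at 37C, 5% CO2, using excitation 405 nm and emission 460 nm. Values are referenced to triamterene.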

[9] = qHTS assay to test for compound auto fluorescence at 590 nm (red) in HEK293 cells (AID 720679)
Summary of the method: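 Red autofluorescence, HEK293 cells: 2,000 cells/well; attach 4-5 hr 37C; add 23 nL cpd or DMSO; incubate o/n 37C 5% CO2; read Ex540/Em590; Rose Bengal sodium reference.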

[10] = qHTS assay to test for compound auto fluorescence at 535 nm (green) in HEK293 cells (AID 720680)
[11] = qHTS assay to test for compound auto fluorescence at 460 nm (blue) in HEK293 cell free culture (AID 720681)
Summary of the method: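 Blue fluorescence (Ex 405/Em 460 nm, triamterene-equivalent) was read immediately after pin transfer of compound or DMSO into medium (DMEM, 10% FBS) without cells.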

[12] = qHTS assay to test for compound auto fluorescence at 535 nm (green) in HEK293 cell free culture (AID 720682)
Summary of the method: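 Steps: dispense DMEM/10% FBS into empty wells; pin in compound or DMSO; measure fluorescence at 485/535 nm. Values are fluorescein equivalents.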

[13] = qHTS assay to test for compound auto fluorescence at 590 nm (red) in HEK293 cell free culture (AID 720683)
Summary of the method: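 Red-channel autofluorescence of compounds in culture medium (DMEM, 10% FBS), no cells, measured at 540/590 nm. Rose Bengal sodium is the reference fluorophore for equivalence.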

[14] = qHTS assay to test for compound auto fluorescence at 590 nm (red) in HepG2 cell free culture (AID 720684)
Summary of the method: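 Plate contents were MEM with 10% FBS plus test compound or DMSO, no cells. Fluorescence was recorded with 540 nm excitation and 590 nm emission.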

[15] = qHTS assay to test for compound auto fluorescence at 460 nm (blue) in HepG2 cell free culture (AID 720685)
Summary of the method: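 Compound (23 nL) or DMSO pinned into cell-free MEM with 10% FBS; blue fluorescence read at 405/460 nm excitation/emission, expressed as auto-fluorescence equivalency to triamterene.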

[16] = qHTS assay to test for compound auto fluorescence at 535 nm (green) in HepG2 cell free culture (AID 720686)
[17] = qHTS assay to test for compound auto fluorescence at 460 nm (blue) in HepG2 cells (AID 720687)
Summary of the method: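 Blue-channel autofluorescence (Ex/Em 405/460 nm, triamterene-equivalent) was measured after 1 hr compound exposure at 37 C, 5% CO2. Cells were HepG2, plated overnight at 37 C in MEM plus 10% FBS.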

[18] = qHTS assay for small molecules that induce genotoxicity in human embryonic kidney cells expressing luciferase-tagged ATAD5 (AID 651632); further: nearly all actives have a fitted effect of over 15% in size
Summary of the method: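 Genotoxicity read-out via ATAD5-luciferase: HEK293T cells, 16 hr compound incubation at 37C, Amplite detection.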

[19] = molecular target: Glucocorticoid receptor (Homo sapiens) (UniProt P04150); assay: qHTS assay to identify small molecule agonists of the glucocorticoid receptor (GR) signaling pathway (AID 720691; active means well fitted activation curve with a large enough effect in the signal ratio in the repeat runs, not every such curve was filed as active; the % refers to the signal ratio)
Chain of Glucocorticoid receptor (Homo sapiens) (P04150 whole entry, looked up): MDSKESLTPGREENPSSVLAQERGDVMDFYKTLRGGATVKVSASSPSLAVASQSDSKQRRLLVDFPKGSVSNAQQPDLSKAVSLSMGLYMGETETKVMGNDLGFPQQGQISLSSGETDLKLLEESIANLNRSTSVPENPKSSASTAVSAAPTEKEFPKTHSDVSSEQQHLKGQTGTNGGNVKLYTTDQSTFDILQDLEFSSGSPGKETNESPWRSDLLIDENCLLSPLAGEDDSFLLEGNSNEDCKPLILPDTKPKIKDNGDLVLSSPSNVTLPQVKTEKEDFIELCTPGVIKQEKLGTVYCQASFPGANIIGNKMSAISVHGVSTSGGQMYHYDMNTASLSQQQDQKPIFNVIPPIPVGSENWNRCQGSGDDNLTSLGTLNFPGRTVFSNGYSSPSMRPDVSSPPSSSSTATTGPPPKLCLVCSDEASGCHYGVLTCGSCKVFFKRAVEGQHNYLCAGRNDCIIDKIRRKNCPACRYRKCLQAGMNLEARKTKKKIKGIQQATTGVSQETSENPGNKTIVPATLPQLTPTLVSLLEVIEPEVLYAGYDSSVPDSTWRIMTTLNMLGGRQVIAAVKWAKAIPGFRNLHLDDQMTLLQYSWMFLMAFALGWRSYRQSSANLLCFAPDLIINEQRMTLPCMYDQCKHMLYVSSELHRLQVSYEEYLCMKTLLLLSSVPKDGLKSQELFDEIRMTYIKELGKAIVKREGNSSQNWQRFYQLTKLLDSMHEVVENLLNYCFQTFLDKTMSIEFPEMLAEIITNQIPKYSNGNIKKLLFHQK
Summary of the method: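 Beta-lactamase reporter activity, read as fluorescence intensity, was measured in GR-bla HeLa cells exposed to compounds for 18 h at 37 C and then loaded with LiveBLAzer B/G FRET substrate for 2 h at room temperature.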

[20] = molecular target: Glucocorticoid receptor (Homo sapiens) (UniProt P04150); assay: qHTS assay to identify small molecule antagonists of the glucocorticoid receptor (GR) signaling pathway (AID 720692; active means well fitted inhibition curve with a large enough effect in the signal ratio in the repeat runs, not every such curve was filed as active; the % refers to the signal ratio)
Summary of the method: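 Fluorescence from cleaved LiveBLAzer B/G FRET substrate reports GRE-driven beta-lactamase in HeLa cells; compounds are tested against 5 nM dexamethasone (final) over 18 h at 37 C, substrate incubation 2 h at room temperature.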

Measured: Potency

OCCOCCOCCOCCOCCO
not listed: [18] | [19] | [20]
inactive: all other assays above

C=CC(C)(C)C
not listed: [5] | [11]
inactive: all other assays above

CCn1cc(C(=O)O)c(=O)c2cc3c(cc21)OCO3
not listed: [18] | [19] | [20]
inactive: all other assays above

CC1(C)[C@@H](O[C@H]2O[C@H](C(=O)O)[C@@H](O)[C@H](O)[C@H]2O[C@@H]2O[C@H](C(=O)O)[C@@H](O)[C@H](O)[C@H]2O)CC[C@]2(C)[C@H]3C(=O)C=C4[C@@H]5C[C@@](C)(C(=O)O)CC[C@]5(C)CC[C@@]4(C)[C@]3(C)CC[C@@H]12
not listed: [18] | [19] | [20]
inactive: all other assays above

COC(=O)OC
not listed: [8]
inactive: all other assays above

Cc1ccccc1C=O
not listed: [3] | [11]
inactive: all other assays above

CCCCCCCCC(=O)O
inactive: all assays above

O=C1OC(=O)c2c(Cl)c(Cl)c(Cl)c(Cl)c21
not listed: [3] | [19] | [20]
inactive: all other assays above

CCCN(CCC)C(=O)SCC
not listed: [8] | [11]
inactive: all other assays above

Cc1ccccc1Cl
not listed: [18]
inactive: all other assays above

CC(=O)Nc1ccc(CC(=O)O)cc1
not listed: [3] | [8] | [11]
inactive: all other assays above

CC(=O)OC[C@H]1O[C@@](COC(C)=O)(O[C@H]2O[C@H](COC(C)=O)[C@@H](OC(C)=O)[C@H](OC(C)=O)[C@H]2OC(C)=O)[C@@H](OC(C)=O)[C@@H]1OC(C)=O
not listed: [8] | [11]
inactive: all other assays above

O=C1C(N(CO)C(=O)NCO)N(CO)C(=O)N1CO (stereo not given)
not listed: [3] | [19] | [20]
inactive: all other assays above

CC(C)c1ccc(C(C)C)cc1
not listed: [8]
inactive: all other assays above

C=C(CC(=O)O)C(=O)O
not listed: [8]
inactive: all other assays above
